Screening data deposited in PubChem BioAssay by National Center for Advancing Translational Sciences (NCATS).
ALOX12 inh – ALOX12 (human) lipoxygenase inhibition | purified 12hLO, xylenol orange hydroperoxide absorbance | AID 1671190 | Potency, µM (series often up to 108 µM), without a hit: at the highest dose activity change, negative = inhibition, actives largely listed as inhibitors | 580,000 compounds, 1.1% hits; note: potency is the fitted concentration of half-maximal effect; % is set by controls: 0 for no effect and ±100 for the full control effect
Target sequence (P18054 whole entry, looked up): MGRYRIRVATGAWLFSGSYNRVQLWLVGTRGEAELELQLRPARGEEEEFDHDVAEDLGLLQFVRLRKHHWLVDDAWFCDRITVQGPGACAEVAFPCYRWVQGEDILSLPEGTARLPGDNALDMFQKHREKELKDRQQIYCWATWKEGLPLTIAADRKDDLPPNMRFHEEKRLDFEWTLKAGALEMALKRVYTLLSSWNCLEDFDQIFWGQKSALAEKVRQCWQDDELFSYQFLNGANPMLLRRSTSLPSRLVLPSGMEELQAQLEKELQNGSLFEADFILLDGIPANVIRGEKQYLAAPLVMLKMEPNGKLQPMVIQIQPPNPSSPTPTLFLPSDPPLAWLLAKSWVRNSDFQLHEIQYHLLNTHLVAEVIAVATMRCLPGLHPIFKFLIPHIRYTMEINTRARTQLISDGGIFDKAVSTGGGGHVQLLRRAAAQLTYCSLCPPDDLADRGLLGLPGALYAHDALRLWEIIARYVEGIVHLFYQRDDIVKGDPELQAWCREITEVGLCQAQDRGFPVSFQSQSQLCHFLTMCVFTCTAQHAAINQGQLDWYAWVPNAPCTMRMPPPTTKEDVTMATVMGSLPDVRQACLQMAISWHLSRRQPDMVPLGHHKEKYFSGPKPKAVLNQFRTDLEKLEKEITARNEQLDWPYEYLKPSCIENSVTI
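Purified human 12hLO at 150 nM in 25 mM Hepes, 0.01% Triton X-100, pH 7.0, preincubated 15 min at room temperature with compound. Reaction started with 40 uM arachidonic acid, 30 min at room temperature. Hydroperoxide measured by Fe-xylenol orange, 573/405 nm absorbance ratio.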
uPA surface inh – blocks generation of uPA at the cell surface | 330,000 compounds, 0.31% hits | cell surface uPA generation assay, qHTS | Potency, µM (highest dose often 38.3 µM), for the others: at the highest dose activity change, negative = inhibition, actives largely listed as inhibitors; active = well fitted inhibition curve with a large enough effect; inconclusive = small, poorly fitted or top-dose-only effect; inactive = no such curve, though single readings can be large or run the other way; tested in mouse RAW 264.7 cells; note: potency is the fitted concentration of half-maximal effect; % is set by controls: 0 for no effect and ±100 for the full control effect; nearly all actives have a fitted effect of over 55% in size
IL-2 act – activates IL-2 in a cell-based reporter assay; IL-2 activation reporter assay, cell-based qHTS; stimulated with anti-CD3/CD4/CD28 beads; in transgenic mouse T cells; activation, % (series mostly up to about 46 µM); 360,000 compounds, 0.065% hits; AID 652025; in the data active = activation above about 50%; inconclusive = mostly about 30% to 49%; note: 0% is about no effect
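Unstimulated transgenic mouse T cells, 750 per well, received compound and, after 60 minutes, anti-CD3/anti-CD4 bead plus anti-CD28 stimulation. EGFP and DsRed were quantified after 18 hours.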
Nrf2 ARE act – Nrf2 pathway activation; AREc32 ARE-luciferase reporter (MCF7-derived line), luminescence, 24 h; Potency, µM (titrated, usually from 46.1 µM), for inactives: top-dose activation, most hits filed as activators; 410,000 compounds, 0.31% hits; AID 624171; note: potency is the fitted concentration of half-maximal effect; % of control where 0% means no effect; nearly all actives have a fitted effect of over 65% in size
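AREc32 cells carrying an ARE-driven firefly luciferase reporter were seeded at 1000 cells/well in OPTI-MEM with 5% FBS, then exposed to compound for 24 hr at 37 deg C. Luminescence was read with Steady-Glo after 30 min at RT.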
a7 integrin act – integrin-mediated muscular dystrophy alleviation activation; alpha7betagal myoblasts, beta-gal FDG fluorescence, 48 h; Potency, µM (doses to about 38.3 µM), for the others: top-dose activation, hits mostly activators; 350,000 compounds, 0.064% hits; AID 624291;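 note: potency is the fitted concentration of half-maximal effect; 100% = response of the positive control SU9516; nearly all actives have a fitted effect of over 60% in size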
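alpha7betagal+/- myoblasts (passage 13, 250/well) treated 48 h at 37C with compounds at 1:260 dilution of DMSO stock. Lysed, then beta-galactosidase activity read as FDG fluorescence (ex 480/em 540) after 30 min, with pre-read for autofluorescence.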
Active calls of the source: *; u = inconclusive; x = no result shown; ! = not confirmed by another sample; [ ] = dose if it differs, or a comment. In the library only some 1.5% were active in any assay of this set; here they are far more common. Unless noted, calls come from the whole dose curve; as a rule, active = well fitted curve in the direction sought with a large enough effect; inconclusive = small, poorly fitted or top-dose-only effect, or another doubt; inactive = no such curve, though single readings can be large; an effect the other way counts as inactive or inconclusive.

SMILES | ALOX12 inh | uPA surface inh | IL-2 act | Nrf2 ARE act | a7 integrin act
COc1ccccc1Cn1c(CNS(=O)(=O)c2ccc(Cl)s2)nc2cccnc21 | -24% | x | x | 3% | x
Cc1cc(O)ccc1NC(=O)COc1ccc2c(=O)c(-c3ccccc3)c(C)oc2c1 | 9% | x | x | x | x
O=[N+]([O-])c1cc([N+](=O)[O-])c2nonc2c1Nc1ccccc1O | u | 5.6µM* | -2 | u | -44%
O=C(Nc1ccc2[nH]ccc2c1)c1cccs1 | 0% | 7.1µM* | 0 | 4% | 7%
CNNCc1ccc(C(=O)NC(C)C)cc1 | 12µM*! | 2% | 0 | -1% | x
COc1ccc(CCn2c(=N)c(C(=O)N3CCN(C)CC3)cc3c(=O)n4ccccc4nc32)cc1 | 4% | -5% | 1 | -1% | u
Cc1ccc(C2=NC3(CCN(C(=O)c4cccc(F)c4)CC3)ON2)cc1 | -10% | x | x | x | x
COCCN=C1Sc2nc3c(C)cccc3cc2CN1Cc1ccco1 | 32µM* | -2% | 2 | 19% | -27%
COc1ccc(C(=O)NNC(=O)C(=O)/C=C(\O)c2ccc(C)cc2)cc1 | 35µM* | 3% | 1 | 0% | 24%
Cc1n[nH]c(C)c1CNC(=O)C1CCN(c2cn[nH]c(=O)c2)C1 (configuration not stated) | 30% | x | x | x | x
COC[C@H]1C[C@@H](NC(=O)c2ccc(Cl)cc2)[C@H](O)[C@@H]1O | 66%[176 µM] | x | x | x | x
COc1ccc(C=CC(=O)c2cc(O)ccc2O)cc1 | u | -13% | 0 | u | -19%
Cc1sc2ncnc(SCC(=O)c3cccs3)c2c1C | -21% | 1% | -3 | 14µM* | -7%
CN(C)c1ccc(CN2CCOC[C@H]2c2ncc(-c3cccc(Cl)c3)[nH]2)cc1 | 19%[176 µM] | x | x | x | x
CC(C(=O)NCCc1ccccn1)C1CCOCC1 (configuration not stated) | 11% | x | x | x | x
CCOC(=O)c1sc(NC(=O)c2cccc(S(=O)(=O)N3CCN(C)CC3)c2)cc1C | 45µM* | -11% | 1 | 3% | -55%
COc1ccccc1NC(=S)NC1CCC(CC2CCC(NC(=S)Nc3ccccc3OC)CC2)CC1 (configuration not stated) | 32µM* | 6% | 0 | 0% | -6%
O=C(c1cc2n(n1)CC(c1ccc(Cl)cc1)OC2)N1CCN(c2ccccc2)CC1 (configuration not stated) | -5% | x | x | x | x
O=C(Nc1ccccc1Cl)C1C(c2ccccc2)C1(Cl)Cl (configuration not stated) | u | -13% | 2 | 1% | -7%
O=C(Nc1nc2c(F)cccc2s1)c1ccc([N+](=O)[O-])o1 | -14% | -11% | -2 | 10µM* | -8%
O=C(CCl)N1c2ccccc2SCC1c1ccccc1 (configuration not stated) | 20µM* | -18% | -4 | -1% | 0%
O=S(=O)(c1ccc(NC(=S)NC23CC4CC(CC(C4)C2)C3)cc1)N1CCCCC1 | 45µM* | x | -4 | 2% | -9%
O=C(CSc1nnc(-c2cccnc2)n1C1CC1)c1cc2cc(Cl)ccc2o1 | 25µM* | x | x | x | x
O=C(CSc1ccc2ccccc2c1)c1ccc2c(c1)CCC2 | 35µM* | x | x | x | x
CCCCCCNc1nc2c(c(=O)n(C)c(=O)n2C)n1Cc1cccc(Cl)c1 | -3% | x | x | x | x
SMILES | ALOX12 inh | uPA surface inh | IL-2 act | Nrf2 ARE act | a7 integrin act
Cc1noc(C)c1NC(=O)N[C@@H]1CCC[C@@H](C(=O)N2CCN(C)CC2)CC(=O)N(C)C1 | 23%[176 µM] | x | x | x | x
CC(C)CSC1=NSC2=NC(=O)/C(=C\c3coc4ccccc4c3=O)C(=N)N12 | 28µM* | 0% | -4 | 5% | -29%
Brc1ccccc1-c1nn2c(Cn3cnc4ccccc43)nnc2s1 | 11µM* | x | x | x | x
CCOc1ccc(NC2=NCC(=O)N2Cc2cccs2)cc1 | 35µM* | 3% | 0 | 3% | -10%
Cc1cn([C@@H](CCCCN)C(=O)NCCCCCCCCCCC(=O)N2CCNCC2)nn1 | 32µM* | -1% | 1 | 5% | 0%
N#Cc1cc(C(=O)c2ccccc2OCC(=O)Nc2ccc(N3CCCCC3)cc2)cn(C2CC2)c1=O | -39% | x | x | x | x
CC(=O)C1=CCC(c2ccc(C)o2)N(S(=O)(=O)c2ccc(C)cc2)C1 (configuration not stated) | 10µM* | x | -1 | 7% | x
C[n+]1c(-c2ccccc2)cc2c(=Cc3ccc([N+](=O)[O-])cc3)c3ccccc3n21 | 16µM* | -9% | -4 | 5% | -54%
Clc1cccc(-c2nc3c4ccccc4ccn3c2Cc2ccsc2)c1 | -1% | x | 1 | u | x
Cc1cc(C)cc(N=Cc2[nH]c3ccc(Br)c(Cl)c3c2O)c1 | u | 5% | 54* | u | -45%
CC/C(C)=N/Nc1cccc([N+](=O)[O-])c1 | 1.1µM* | u | 0 | 0% | -18%
CC(C)N(Cc1cnn(C)c1)Cc1cn(Cc2ccccc2)nc1-c1ccc2c(c1)OCO2 | 89% | x | x | x | x
